The text below walks through data of PMC5540273 (PLoS ONE, 2017).

Bounds are passed on as bounds.
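Note: kd values determined as follow-up on hits from a single-replicate KINOMEscan panel screen.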

The first test relates to DDR1.
In general, Kd refers to a measure of binding affinity in units of concentration. Read a high Kd as lower affinity. Take `COc1ccc(-c2oc3ncnc(N)c3c2-c2ccc(OC)cc2)cc1` [SB-589132]: the Kd amounted to 650 nM. As for `O=C(Nc1ccccc1)Nc1ccc(Oc2ccc3nccn3n2)cc1`, the Kd is 9.3 nM. As for `FC(F)(F)c1ccc(-c2nn3ncccc3c2-c2ccnc(Nc3cccc(C(F)(F)F)c3)n2)cc1` [GW828205], the Kd is more than 10000 nM. The same measure, in the same setting: the result for `Fc1ccc(Nc2nccc(-c3c(-c4ccc(Cl)cc4)nn4ncccc34)n2)cc1F` [GW829058] reads 750 nM; that for `Cn1cc(-c2ccc3c(c2)CCN3C(=O)Cc2cccc(C(F)(F)F)c2)c2c(N)ncnc21` [GSK2606414], 280 nM.

In another test the test system is T1, DMPK2.
T1 construct: gene CDC42BPG
`Clc1cccc(-c2nc(Nc3ccncc3)c3ccccc3n2)c1` [GW873004] gave a Kd of more than 10000 nM. In turn, `CNc1nccc(-c2c(-c3ccc(F)cc3)ncn2CCCN2CCOCC2)n1` [SB-222516] showed a Kd of more than 10000 nM.

Regarding `CCCc1ccc(S(=O)(=O)NC2CCN(c3ccnc(Nc4ccc(OC)cc4)n3)C2)cc1` (centres unmarked) [GSK1379737], the Kd was more than 10000 nM.
